# Measurements as given in PubChem BioAssay (EPA / NIEHS).
# “And” between values parts separate entries of the source, which are not always exact repeats. Identical values can stand only once. Results filed as inconclusive are left out. More than one record can exist for a structure, and the calls need not agree. The source made the active and inactive calls. The calls were made as follows, unless noted: active = hit-call score of the fitted dose curve at least 0.9, where 1 is the maximum; inactive = score below 0.9.
# Tests used:
# [1] = CCTE_Shafer_MEA_dev_firing_rate_mean: CCTE's Neural Network Formation Assay for Mean Firing Rate, Shafer Lab (AID 2284031);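 as to AC50: curve fitted for loss of firing so AC50 reflects decreased mean firing rate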
# Method in brief: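 Spike frequency (spikes/recording length, averaged over active electrodes) was recorded on days 5, 7, 9 and 12 and collapsed to AUC; rat cortical cultures received compound continuously over 12 days of network development.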
# [2] = CCTE_Shafer_MEA_dev_per_burst_spike_percent: CCTE's Neural Network Formation Assay for Percent of Spikes in a Burst, Shafer Lab (AID 2284032);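 as to AC50: fitted as a decrease in burst spike percentage below DMSO baseline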
# Method in brief: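 Value is trapezoidal AUC over recordings on days 5, 7, 9 and 12 of the well-mean fraction of spikes falling in single-electrode bursts; rat cortical cultures exposed continuously from plating, treatment renewed DIV 5 and 9, fitted downward against DMSO.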
# [3] = CCTE_Shafer_MEA_dev_burst_rate: CCTE's Neural Network Formation Assay for Burst Rate, Shafer Lab (AID 2284042);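 as to AC50: potency for loss of burst rate below DMSO control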
# Method in brief: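 Developmental network assay measuring how 12-day exposure of rat cortical neuron cultures alters bursting on extracellular MEA recordings. Values are AUC of well-mean burst rate across four recording days, relative to DMSO vehicle.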
# [4] = CCTE_Shafer_MEA_dev_bursting_electrodes_number: CCTE's Neural Network Formation Assay for Number of Bursting Electrodes, Shafer Lab (AID 2284043; active = hit-call score of the fitted dose curve at least 0.9, where 1 is the maximum;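 as to AC50: potency is for loss of bursting electrodes relative to DMSO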)
# Method in brief: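 Number of electrodes reaching ≥1 burst every 2 min was recorded at DIV 5, 7, 9 and 12 and collapsed as trapezoidal area under the curve. Cultures were rat cortical neurons on MEA plates, dosed continuously from plating with medium and treatment refreshed on DIV 5 and 9.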
# [5] = CCTE_Shafer_MEA_dev_per_burst_interspike_interval: CCTE's Neural Network Formation Assay for Burst Interspike Interval, Shafer Lab (AID 2284044);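 as to AC50: potency for a decrease of within-burst interspike interval below DMSO level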
# Method in brief: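 Rat cortical primary cultures, 16 electrodes/well; compound from plating, renewed with full media change DIV 5 and 9. Spikes via adaptive detector; per-burst ISI well-mean over active bursting electrodes; AUC of DIV 5/7/9/12 recordings; loss-direction fit vs DMSO.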
# [6] = CCTE_Shafer_MEA_dev_burst_duration_mean: CCTE's Neural Network Formation Assay for Mean Burst Duration, Shafer Lab (AID 2284045);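 as to AC50: curve fitted for loss meaning shorter burst duration than DMSO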
# Method in brief: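 Mean single-electrode burst duration (first to last spike), averaged over bursting electrodes per well, then integrated as area-under-curve across recordings at days 5, 7, 9 and 12. Rat cortical cultures on MEAs, compound present from plating, refreshed at feeds.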
# [7] = CCTE_Shafer_MEA_dev_interburst_interval_mean: CCTE's Neural Network Formation Assay for Mean Interburst Interval, Shafer Lab (AID 2284046);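 also: well-mean interburst interval of bursting electrodes as AUC over four recording days; curve fitted for decrease in interburst interval relative to DMSO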
# Method in brief: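 Network formation assay in primary rat cortical cultures, exposed from DIV 0 to 12. Mean interburst interval per well, integrated as AUC over four recordings.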
# [8] = CCTE_Shafer_MEA_dev_inter_network_spike_interval_mean: CCTE's Neural Network Formation Assay for Mean Inter-network Spike Interval, Shafer Lab (AID 2284047);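 as to AC50: potency for a decrease in mean inter-network spike interval below DMSO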
# Method in brief: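 Compound was given at plating to primary rat cortical neurons and renewed with full medium changes on DIV 5 and 9. Extracellular activity was recorded on days 5, 7, 9, 12; AUC values were fitted for loss relative to DMSO control.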
# [9] = CCTE_Shafer_MEA_dev_network_spike_number: CCTE's Neural Network Formation Assay for Number of Network Spikes, Shafer Lab (AID 2284048);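 also: synchronized bursts across electrodes counted on days 5 7 9 12 and integrated as AUC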;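 as to AC50: fit as a loss of signal meaning fewer network spikes than DMSO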
# Method in brief: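 Number of network spikes (coordinated firing across electrodes) recorded on days 5, 7, 9 and 12 and summarised as area under the curve. Rat cortical cultures on MEA, continuous compound exposure with full medium/treatment exchange at DIV 5 and 9.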
# [10] = CCTE_Shafer_MEA_dev_network_spike_peak: CCTE's Neural Network Formation Assay for Mean Number of Electrodes in Network Spike, Shafer Lab (AID 2284049);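 as to AC50: fitted for loss of signal meaning fewer electrodes in network spikes than DMSO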
# Method in brief: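 Rat cortical primary culture, 1.5 x 10^5 cells/well, 48-well MEA (16 electrodes/well). Dosing day 0 through DIV 12, full media/compound exchange DIV 5, 9. AxIS adaptive spike detection; AUC over days 5/7/9/12; loss-of-signal vs DMSO.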
# DIO2 (gene 1734) = assay: CCTE_GLTED_hDIO2: CCTE's human Deiodinase 2 (DIO2) Inhibition Assay, Great Lakes Toxicology and Ecology Division (GLTED) Lab (AID 2284050; active = hit-call score of the fitted dose curve at least 0.9, where 1 is the maximum)
# Method in brief: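 Iodide released by human deiodinase 2 over 3 h with test chemical, measured spectrophotometrically via Sandell-Kolthoff cerium/arsenic reaction. Run n=3; inhibition referenced to DMSO.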
# [11] = CCTE_Shafer_MEA_dev_spike_duration_mean: CCTE's Neural Network Formation Assay for Mean Spike Duration, Shafer Lab (AID 2284051);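 also: mean network spike duration pooled as area under curve over DIV 5 to 12 recordings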;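 as to AC50: potency for a decrease in mean network spike duration versus DMSO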
# Method in brief: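 With DMSO as baseline, loss of mean network spike duration was scored from extracellular recordings of rat cortical neurons on MEA plates. Exposure spanned plating to DIV 12; the four recording days were collapsed into one AUC value.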
# [12] = CCTE_Shafer_MEA_dev_network_spike_duration_std: CCTE's Neural Network Formation Assay for Standard Deviation of Network Spike Duration, Shafer Lab (AID 2284052);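 also: hits are decreases in network spike duration SD versus DMSO vehicle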
# Method in brief: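 Developing networks of rat cortical neurons were exposed over twelve days in vitro on 48-well MEA plates. Trapezoidal AUC of recordings (DIV 5–12) was analysed for signal loss relative to DMSO vehicle.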
# [13] = CCTE_Shafer_MEA_dev_per_network_spike_spike_number_mean: CCTE's Neural Network Formation Assay for Mean Number of Spikes in a Network Spike, Shafer Lab (AID 2284053);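 as to AC50: fitted as decrease in spikes per network spike relative to DMSO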
# Method in brief: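 First, rat cortical cells (1.5 x 10^5/well) were seeded onto MEA wells; second, dosing began at plating and was refreshed on DIV 5 and 9; finally, network-spike spike counts across DIV 5–12 were summarized as AUC.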
# [14] = CCTE_Shafer_MEA_dev_per_network_spike_spike_percent: CCTE's Neural Network Formation Assay for Percent of Spikes in a Network Spike, Shafer Lab (AID 2284054)
# Method in brief: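 Metric: fraction of spikes falling in a 0.05 s window at network-spike peaks. Recordings were made on days 5, 7, 9 and 12 and collapsed by trapezoidal AUC. Cultures were rat cortical neurons on MEA plates, dosed continuously from plating, re-dosed at media changes.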
# [15] = target: Estrogen receptor (Homo sapiens) (UniProt P03372); assay: CCTE_Deisenroth_AIME_384WELL_LUC_Active: CCTE's 384-well Estrogen Receptor Transactivation Assay with AIME metabolic competence (ERTA luciferase; metabolism positive), Deisenroth Lab (AID 2284030; active = hit-call score of the fitted dose curve at least 0.9, where 1 is the maximum)
# Estrogen receptor (Homo sapiens), sequence (P03372 whole entry, looked up): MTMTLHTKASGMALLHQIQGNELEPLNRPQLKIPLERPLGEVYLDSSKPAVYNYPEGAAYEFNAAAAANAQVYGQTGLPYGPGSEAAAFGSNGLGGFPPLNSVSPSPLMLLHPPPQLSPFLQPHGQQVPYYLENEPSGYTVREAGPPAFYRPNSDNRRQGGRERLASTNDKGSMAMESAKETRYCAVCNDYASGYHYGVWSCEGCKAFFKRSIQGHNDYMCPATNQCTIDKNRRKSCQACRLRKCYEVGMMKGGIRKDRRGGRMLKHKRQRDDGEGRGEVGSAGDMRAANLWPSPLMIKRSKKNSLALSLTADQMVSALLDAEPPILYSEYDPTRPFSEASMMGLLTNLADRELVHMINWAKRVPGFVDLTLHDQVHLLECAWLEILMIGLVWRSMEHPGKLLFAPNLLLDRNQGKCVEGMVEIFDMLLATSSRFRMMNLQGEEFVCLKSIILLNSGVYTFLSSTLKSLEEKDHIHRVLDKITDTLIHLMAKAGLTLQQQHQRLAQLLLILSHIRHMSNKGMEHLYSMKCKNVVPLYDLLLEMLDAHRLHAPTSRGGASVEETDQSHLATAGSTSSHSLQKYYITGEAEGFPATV
# Method in brief: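 Test chemicals (10-point series, 0.002 - 200 uM) were preincubated 2 hours with alginate-immobilized phenobarbital/beta-naphthoflavone-induced male Sprague Dawley rat liver S9; conditioned medium then went onto VM7Luc4E2 breast cells for 24 hour. Luciferase gain-of-signal fitted relative to 17beta-estradiol.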
# [16] = CCTE_Deisenroth_AIME_384WELL_CTox_Active: Cytotoxicity Assessment (CTOX) in CCTE's 384-well Estrogen Receptor Transactivation Assay with AIME metabolic competence (metabolism positive), Deisenroth Lab (AID 2284037; active = hit-call score of the fitted dose curve at least 0.9, where 1 is the maximum;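 also: chemicals first conditioned 2 h by alginate-bound induced rat liver S9 before cells; activity means signal loss indicating cell death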)
# Method in brief: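 Cytotoxicity in VM7Luc4E2 breast cells, 24 hour, measured as protease-substrate fluorescence loss, after 2-hour metabolic conditioning with induced rat hepatic S9 in alginate microspheres. Concentrations 0.002 - 200 uM, 10 points, bidirectional fitting.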
# [17] = CCTE_Deisenroth_AIME_384WELL_CTox_Inactive: Cytotoxicity Assessment (CTOX) in CCTE's 384-well Estrogen Receptor Transactivation Assay without AIME metabolic competence (metabolism negative), Deisenroth Lab (AID 2284039; active = hit-call score of the fitted dose curve at least 0.9, where 1 is the maximum;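 also: cell viability via live-cell protease substrate cleaved to fluorescent probe; cells exposed 24 h to medium preincubated 2 h with alginate-water beads without S9; loss of fluorescence signal means loss of viability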)
# Method in brief: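 Fluorescence from a live-cell protease substrate, read after 24 h in VM7Luc4E2 cells, indicated viability. Test medium came from a 2 h AIME step without hepatic S9 (alginate-water microspheres); concentrations spanned 0.002 - 200 uM, single technical replicate per run.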
# [18] = target: Estrogen receptor (Homo sapiens) (UniProt P03372); assay: CCTE_Deisenroth_AIME_384WELL_LUC_Shift: CCTE's 384-well Estrogen Receptor Transactivation Assay with AIME metabolic competence data shift (ERTA luciferase; difference in metabolism positive and negative), Deisenroth Lab (AID 2284041);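 also: shift is response with S9 minus without S9 so positive means metabolism raised ER signal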
# Method in brief: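 Test chemicals (0.002–200 uM, 10-point) were pre-incubated 2 h with alginate microspheres containing phenobarbital/beta-naphthoflavone-induced male Sprague Dawley rat liver S9 or water, then medium was transferred to VM7Luc4E2 cells for 24 h luciferase readout; shift = S9-positive minus S9-negative normalized response.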
structure (smiles),measurement,setting,value
CC(C)=CC1C(C(=O)OCN2C(=O)C3=C(CCCC3)C2=O)C1(C)C (stereo not given),outcome,[1],inactive
same,outcome,[2],inactive
same,outcome,[3],inactive
same,outcome,[4],inactive
same,outcome,[5],inactive
same,outcome,[6],inactive
same,outcome,[7],inactive
same,outcome,[8],inactive
same,outcome,[9],inactive
same,AC50,[10],1.98 µM (active)
same,AC50,DIO2 (gene 1734),70 µM (active)
same,outcome,[11],inactive
same,outcome,[12],inactive
same,outcome,[13],inactive
same,outcome,[14],inactive
COP(=O)(OC)SCn1c(=O)oc2cc(Cl)cnc21,outcome,[15],inactive
same,outcome,[16],inactive
same,AC50,[17],100 µM (active)
same,AC50,[18],71.1 µM (active)
CCOP(=S)(Oc1cnc(C(C)(C)C)nc1)OC(C)C (stereo not given),AC50,[1],12.2 µM (active)
same,outcome,[1],inactive
same,AC50,[2],89.1 µM (active) and 12.9 µM (active)
same,AC50,[3],14.3 µM (active)
same,outcome,[3],inactive
same,AC50,[4],91.8 µM (active) and 12 µM (active)
same,AC50,[5],12 µM (active)
same,outcome,[5],inactive
same,outcome,[6],inactive
same,AC50,[7],50 µM (active) and 16.6 µM (active)
same,outcome,[8],inactive
same,AC50,[9],14.8 µM (active)
same,outcome,[9],inactive
same,AC50,[10],85.8 µM (active) and 13 µM (active)
same,AC50,[11],74.9 µM (active) and 9.65 µM (active)
same,outcome,[12],inactive
same,AC50,[13],67.3 µM (active) and 9.31 µM (active)
same,AC50,[14],84.5 µM (active) and 23 µM (active)
CCOP(=S)(OCC)Oc1ccc2c(C)c(Cl)c(=O)oc2c1,AC50,[1],29.6 µM (active)
same,AC50,[2],50 µM (active)
same,outcome,[16],inactive
same,outcome,[17],inactive
same,outcome,[3],inactive
same,AC50,[4],50 µM (active)
same,outcome,[5],inactive
same,outcome,[6],inactive
same,outcome,[7],inactive
same,outcome,[8],inactive
same,outcome,[9],inactive
same,AC50,[10],50 µM (active)
same,outcome,[12],inactive
same,AC50,[13],24.4 µM (active)
same,AC50,[14],82.2 µM (active)
CC(C)N(C(=O)SCC(Cl)=C(Cl)Cl)C(C)C,outcome,[1],inactive
same,AC50,[2],24.4 µM (active)
same,outcome,[17],inactive
same,outcome,[3],inactive
same,AC50,[4],15 µM (active)
same,outcome,[6],inactive
same,outcome,[7],inactive
same,outcome,[8],inactive
same,outcome,[9],inactive
same,AC50,[10],15 µM (active)
same,AC50,[11],27.3 µM (active)
same,outcome,[12],inactive
same,AC50,[13],15 µM (active)
same,AC50,[14],15 µM (active)
CCOP(=S)(OCC)Oc1cc(C)nc(C(C)C)n1,AC50,[1],50 µM (active)
same,outcome,[1],inactive
same,AC50,[2],50 µM (active)
same,outcome,[2],inactive
same,outcome,[3],inactive
same,AC50,[4],60.2 µM (active)
same,outcome,[5],inactive
same,outcome,[6],inactive
same,outcome,[7],inactive
same,outcome,[8],inactive
same,outcome,[9],inactive
same,AC50,[10],50 µM (active)
same,outcome,[10],inactive
same,outcome,[11],inactive
same,outcome,[12],inactive
same,AC50,[13],16.1 µM (active)
same,outcome,[13],inactive
same,AC50,[14],77 µM (active)
same,outcome,[14],inactive
CCCSP(=O)(OCC)Oc1ccc(Br)cc1Cl (stereo not given),outcome,[1],inactive
same,outcome,[2],inactive
same,outcome,[16],inactive
same,outcome,[17],inactive
same,outcome,[3],inactive
same,outcome,[4],inactive
same,outcome,[5],inactive
same,outcome,[6],inactive
same,outcome,[7],inactive
same,outcome,[8],inactive
same,outcome,[9],inactive
same,outcome,[10],inactive
same,outcome,[11],inactive
same,outcome,[12],inactive
same,outcome,[13],inactive
same,outcome,[14],inactive
CON=C(C(=O)OC)c1ccccc1CON=C(C)c1cccc(C(F)(F)F)c1,AC50,[1],639 nM (active) and 964 nM (active)
same,AC50,[2],1.11 µM (active) and 1.32 µM (active)
same,AC50,[16],19.8 µM (active)
same,outcome,[17],inactive
same,AC50,[3],655 nM (active) and 1.28 µM (active)
same,AC50,[4],728 nM (active) and 758 nM (active)
same,AC50,[5],1.53 µM (active) and 2.32 µM (active)
same,AC50,[6],674 nM (active) and 995 nM (active)
same,AC50,[7],1.32 µM (active) and 798 nM (active)
same,AC50,[8],969 nM (active) and 1.72 µM (active)
same,AC50,[9],632 nM (active) and 884 nM (active)
same,AC50,[10],871 nM (active) and 742 nM (active)
same,AC50,[11],603 nM (active) and 625 nM (active)
same,AC50,[12],642 nM (active) and 886 nM (active)
same,AC50,[13],697 nM (active) and 542 nM (active)
same,AC50,[14],981 nM (active) and 686 nM (active)
CC1(C(=O)Nc2ccc(O)c(Cl)c2Cl)CCCCC1,outcome,[16],inactive
same,outcome,[17],inactive
C[Si](Cn1cncn1)(c1ccc(F)cc1)c1ccc(F)cc1,outcome,[1],inactive
same,outcome,[2],inactive
same,outcome,[3],inactive
same,AC50,[4],8.85 µM (active)
same,outcome,[5],inactive
same,outcome,[6],inactive
same,outcome,[7],inactive
same,outcome,[8],inactive
same,outcome,[9],inactive
same,AC50,[10],4.71 µM (active)
same,AC50,[11],5.85 µM (active)
same,outcome,[12],inactive
same,outcome,[13],inactive
same,AC50,[14],20.1 µM (active)
Nc1nc(N)nc(NC2CC2)n1,outcome,[16],inactive
same,outcome,[17],inactive
